HT1080 IDH1KD tx: toxicity to HT-1080 IDH1 knockdown cells (counter line); HT-1080 IDH1 knockdown viability, ATP luminescence, 48 h; Potency, µM (highest dose often 46.1 µM), without a hit: at the highest dose activity, negative = toxicity, most hits filed as cytotoxic; hit rate 2% among 360,000; AID 686971;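 further: 0% = DMSO wells and -100% = cell-free medium wells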
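In this qHTS, HT-1080 cells depleted of IDH1 are exposed for 48 h at 37 °C to compound titrations. Toxicity is scored from CellTiter-Glo luminescence, with DMSO as full viability and medium alone as none.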
TGFb SMAD3 inh: blocks TGF-b signaling; HepG2 CAGA-GFP TGF-b/SMAD3 reporter, GFP fluorescence, 18 h; TGF-beta stimulated, 500 pg/mL final; Potency, µM (highest dose often 46.1 µM), for inactives: at the top dose activity, negative = inhibition, most hits filed as inhibitors; hit rate 1.2% among 410,000; further: on the % scale 0 is the no-effect control and ±100 the full control effect; nearly all actives have a fitted effect of over 65% in size
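HEPG2 CAGA-GFP cells (1000/well, DMEM with 1% FBS) were pre-incubated 2 h at 37 degrees C, given compound by pin tool, then stimulated with TGF-beta at 500 pg/mL final for 18 h before per-cell GFP fluorescence imaging.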
HepG2 viability: HepG2 cytotoxicity, counter-screen for TGF-b inhibitors. HepG2 CAGA-GFP viability, ATP luminescence, 18 h. Potency, µM (titrated, usually from 46.1 µM), inactives show top-dose activity change, negative = cytotoxicity, usual class: cytotoxic. hit rate 0.76% among 410,000. AID 588856
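HepG2 CAGA-GFP cells (1000/well, DMEM with 1% FBS) received compound, then TGF-beta at 500 pg/mL final, and were incubated 18 hours at 37 degrees C. Viability was read by CellTiter-Glo luminescence. Media-only wells were set as complete cell-killing and DMSO as no toxicity.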
TDP1 cell noCPT: qHTS for Inhibitors of human tyrosyl-DNA phosphodiesterase 1 (TDP1): qHTS in cells in absence of CPT; Potency, µM (series often up to 46.2 µM), inactives show top-dose activity change, negative = growth inhibition, actives largely listed as inhibitors; DT40 Tdp1-/- hTDP1 cells, no CPT, ATP luminescence, 48 h; AID 686978, 2013; hit rate 15% among 420,000; further: on the % scale 0 is the no-effect control and ±100 the full control effect; nearly all actives have a fitted effect of over 55% in size
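Stably hTDP1-transfected Tdp1-null chicken DT40 cells were treated with library compounds minus camptothecin and grown for at least 48 hr at 37 °C, after which cellular ATP was quantified by luminescence.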
DT40 TDP1 CPT: DT40-hTDP1 cell growth loss with CPT | chicken DT40 Tdp1-/-;hTDP1 cells + 20 nM CPT, ATP luminescence, 48 h | Potency, µM (doses to about 46.2 µM), inactives show at the highest dose activity change, negative = growth inhibition, most hits filed as inhibitors | hit rate 12% among 420,000; further: on the % scale 0 is the no-effect control and ±100 the full control effect; nearly all actives have a fitted effect of over 55% in size
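Chicken DT40 Tdp1-/- cells stably complemented with human TDP1 were seeded at 400 cells/well in medium containing 20 nM camptothecin, exposed to pin-transferred compounds, and grown at 37 °C for at least 48 hr. Viability was read as ATP luminescence.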
HT1080-NT tox: kills 2HG-producing HT-1080-NT fibrosarcoma cells | HT-1080-NT fibrosarcoma viability, CellTiter-Glo ATP luminescence, 48 h | Potency, µM (doses to about 46.1 µM), inactives show at the top dose activity, negative = less viability, most hits filed as cytotoxic | hit rate 1.6% among 360,000;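 further: NT is the 2HG producing partner of a matched IDH1 knockdown line; 0% = DMSO-treated cells and -100% = media-only wells without cells; nearly all actives have a fitted effect of over 55% in size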
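Luminescent CellTiter-Glo readout after 48 hours of compound exposure at 37 degrees C defined viability of HT-1080-NT cells. Activity was normalized to DMSO wells and cell-free media wells; concentration-response curves were fitted and assigned curve classes.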
* = called active by the depositor; ? = inconclusive; / = not tested or not shown; [ ] = another dose, or the depositor's remark. Sampled rows, rich in hits. Any-hit rate of the full collection: about 17%. The call rests on the fitted dose curve; in most records, active means well fitted curve in the direction sought with a large enough effect; inconclusive means small, poorly fitted or top-dose-only effect, or another doubt; inactive means no such curve, though single readings can be large; an effect the other way counts as inactive or inconclusive. Potency means the concentration at half of the fitted maximal effect.

SMILES	HT1080 IDH1KD tx	TGFb SMAD3 inh	HepG2 viability	TDP1 cell noCPT	DT40 TDP1 CPT	HT1080-NT tox
Nn1c(SCc2cccc3ccccc23)nnc1-c1ccco1	?	3%	3%	?	?	12%
CCCCNC(=O)C[C@@H]1C[C@@]2(C(=O)OCC)CCCC=C2N(Cc2ccc3c(c2)OCO3)C1=O	-1%	/	/	21µM*	?	-3%
NC(=O)NS(=O)(=O)c1ccc(N)cc1	/	/	/	2%	-4%	/
CC(=O)c1ccc(N2C(=O)Nc3ccccc3S2(=O)=O)cc1	/	5%	0%	?	-29%	/
c1ccc(-c2sc3ccccc3c2-c2ccc(OCCN3CCOCC3)cc2)cc1	-2%	-1%	-15%	?	-28%	0%
Cc1nc(NC(=O)CCc2ccccc2)sc1C	0%	12%	-18%	?	?	-19%
CCc1nc2c(OCC(=O)C(C)(C)C)cccn2c1N(C)C(=O)Nc1ccccc1OC	10%	1%	-10%	-27%	?	15%
C=CC[C@H](CC(=O)NCCO)C(=O)NC[C@@H](OC(=O)[C@H](CC=C)CC(=O)OC(C)(C)C)c1ccccc1	1%	8%	-7%	?	6%	11%
Cc1ccccc1OCC(=O)OCC(=O)NC1CCCCCC1	-2%	1%	3%	2%	-13%	3%
COc1ccc(N(C2=NCCCS2)S(=O)(=O)c2ccc(C(C)(C)C)cc2)cc1	2%	-4%	-1%	?	-20%	-10%
CCC(=O)Nc1cc(-c2nn(C)c(=O)c3ccccc23)ccc1OC	-19%	38%	-1%	-7%	-5%	3%
O=C(c1ccc(F)c(F)c1)N1CCOc2ccc(CN3CCN(CCO)CC3)cc2C1	/	/	/	-11%	22%	/
COc1ccccc1C(=O)Nc1c(C(=O)NC(C)(C)C)oc2ccccc12	/	/	-18%	23µM*	?	/
O=C(CCl)N1c2ccccc2OCC1c1ccccc1 (configuration not stated)	-7%	0%	19%	2.6µM*	2.3µM*	-5%
Cc1nc(NC(=O)c2ccc(F)cc2)sc1C(=O)Nc1ccc2c(c1)CCC2	-3%	-2%	-26%	?	?	?
O=C(NS(=O)(=O)c1ccc2ccc(S(=O)(=O)NCCSc3ccccc3)cc2c1)c1cccc2ccccc12	3%	/	/	3%	-6%	-1%
CC(NS(=O)(=O)c1ccc2c(c1)CC(C)N2C(=O)C1CC1)c1ccccc1 (configuration not stated)	0%	-14%	1%	8%	-22%	-1%
CCOc1ccccc1C(=O)N/N=C/c1ccoc1	14%	2%	-1%	20%	7%	10%
O=C(Nc1ccncc1)C1C(=O)c2ccccc2N(Cc2ccccc2)C1=O (configuration not stated)	/	-16%	-39%	0.71µM*	1µM*	/
COc1ccc(OC)c(S(=O)(=O)N2Cc3ccccc3CC2C(=O)Nc2ccc(C(C)=O)cc2)c1 (configuration not stated)	/	/	-2%	10µM*	?	/
CC1Cc2cc(S(=O)(=O)NCc3ccccc3Cl)ccc2N1C(=O)C1CCC1 (configuration not stated)	/	?	-17%	7.3µM*	15µM*	/
Cc1ccc(Sc2c(C)[nH]n(C(C)(C)C)c2=O)cc1	1%	-27%	-12%	-11%	-24%	-2%
Cc1cccc(NC(=S)N2CCCCCC2)c1C	6%	10%	0%	?	?	1%
Cc1ccc(-n2c(C)cc(C(=O)CSc3nncs3)c2C)cc1	?	-19%	-19%	21µM*	10µM*	?
C=CC[C@@H](Cc1ccc(F)cc1)C(=O)OC[C@@H]1CCCN1C(=O)[C@H](CC=C)CC(=O)N[C@H](CO)Cc1ccccc1	-9%	?	-83%	18µM*	?	-9%
SMILES	HT1080 IDH1KD tx	TGFb SMAD3 inh	HepG2 viability	TDP1 cell noCPT	DT40 TDP1 CPT	HT1080-NT tox
COc1ccc(-c2nc(SCC(=O)NCCc3ccccc3)n[nH]2)cc1	/	-9%	2%	?	?	/
Cc1ccc(-c2nnc(Nc3ccccc3)c3ccccc23)cc1S(=O)(=O)N1CCOCC1	/	21%	1%	?	-27%	/
Cc1cc(C)cc(-n2ccn3c(CC(C)(C)CC(=O)O)nnc3c2=O)c1	/	-7%	-3%	-1%	-1%	/
CCN1C(=O)[C@H]2[C@@H](c3ccc(C(F)(F)F)cc3)N[C@]3(CCCN(Cc4ccco4)C3=O)[C@H]2C1=O	-15%	-16%	-23%	16µM*	23µM*	-9%
COc1ccc(S(=O)(=O)c2cn(C)c3cc(N4CCCC4)c(F)cc3c2=O)cc1	/	?	-3%	23µM*	?	/
COc1ccc(S(=O)(=O)NCc2ccccn2)cc1NC(=O)c1ccc(C)cc1	13µM*	-19%	1%	5.2µM*	7.3µM*	5.8µM*
COc1cccc(CNc2nc(NC(C)C)nc3ccsc23)c1OC	-19%	?	-47%	21µM*	18µM*	15µM*
CC(=O)N1c2ccc(S(=O)(=O)NCCc3ccccc3)cc2CC1C (configuration not stated)	?	?	-48%	12µM*	?	?
Cc1csc2nc(O)c(C(=O)NCCC3=CCCCC3)c(=O)n12	0%	4%	-1%	7.3µM*	15µM*	1%
O=C(Nc1nnc(-c2ccco2)o1)c1cccc(N2C(=O)CCC2=O)c1	9%	3%	12%	6%	12%	10%
CCc1ccccc1Nc1nn2c(=O)c3ccc(C(=O)NC4CCCCC4)cc3nc2s1	/	1%	4%	13µM*	10µM*	/
c1csc(CNc2ncnc3ccc(-c4ccoc4)cc23)c1	/	-19%	-66%	-25%	?	/
CCc1nc2c(OCc3ccc(C(F)(F)F)cc3)cccn2c1N(C=O)Cc1ccc(OC)cc1	?	?	-28%	16µM*	21µM*	?
O=C(c1ccc(F)cc1F)N1CCCN(c2nc(-c3ccccc3)ns2)CC1	-1%	?	-21%	?	?	-2%
